Experimental data as given in PubChem BioAssay (NCI).
This is part of a sample that, as a whole, favours compounds with a hit. Of some 79,000 tested, about 15% had one in any assay. Active and inactive are the calls of the source. Rule as the data show it: active = growth inhibition above about 70%; inactive = the rest.

What was measured:
[1] = NCI Yeast Anticancer Drug Screen. Data for the rad50 strain (AID 155);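 also: 0% = growth of vehicle-only cultures of the same strain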; details: S. cerevisiae rad50 strain growth inhibition, active compounds read high; at 50.0 µM unless noted
In short: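 DNA repair mutant yeast, compound exposure, growth read-out; inhibition is taken relative to vehicle.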

[2] = NCI Yeast Anticancer Drug Screen. Data for the mec2-1 strain (AID 157); details: S. cerevisiae mec2-1 strain, active compounds read high; at 50.0 µM unless noted
In short: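 Strain: mec2-1 (DNA repair/cell cycle alteration). Compound exposure, then growth measured; inhibition expressed relative to vehicle.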

[3] = NCI Yeast Anticancer Drug Screen. Data for the sgs1 mgt1 strain (AID 161);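 also: 0% = growth of cultures given vehicle only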; details: S. cerevisiae sgs1 mgt1 strain, active compounds read high; at 50.0 µM unless noted
In short: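 Genetically altered yeast, compound exposure, growth inhibition relative to vehicle.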

[4] = NCI Yeast Anticancer Drug Screen. Data for the cln2 rad14 strain (AID 165);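 also: 0% = growth equal to vehicle treated cultures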; details: S. cerevisiae cln2 rad14 strain, active compounds read high; at 50.0 µM unless noted
In short: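 Compounds are applied to the cln2 rad14 yeast strain, and growth is then compared with that of vehicle-treated cultures to give inhibition.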

[5] = NCI Yeast Anticancer Drug Screen. Data for the bub3 strain (AID 167); details: S. cerevisiae bub3 mutant strain, active compounds read high; at 50.0 µM unless noted
In short: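 In this screen, a yeast mutant lacking normal mitotic checkpoint function is challenged with compound. Relative growth versus vehicle gives the inhibition value.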

[6] = NCI Yeast Anticancer Drug Screen. Data for the mlh1 rad18 strain (AID 175); details: S. cerevisiae mlh1 rad18 strain growth inhibition, active compounds read high; at 50.0 µM unless noted
In short: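 Read-out is yeast growth inhibition, calculated against vehicle-only controls. The compound was applied to a strain engineered with DNA damage repair alterations.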

Measured: growth inhibition

COc1ccc2nc3cc([N+](=O)[O-])ccc3c(NCCCN(C)C)c2c1
inactive: [1] 7.05% | [2] -1.9% | [3] 45.4% | [4] 20.9% | [5] 8.25% | [6] 5.4%

CCO/C([O-])=N\[n+]1c(C)nc2cc3c(cc2c1C)OCO3
inactive: [1] 5.75% | [2] 5.65% | [3] 1.2% | [4] 7.8% | [5] 9% | [6] 8.9%

Clc1cccc(/C=N\N=C\c2cccc(Cl)c2)c1
inactive: [1] -4.6% | [2] -7.75% | [3] 6.3% | [4] -8.75% | [5] -1.95% | [6] 5.45%

O=C(O)CNC(=S)SCC(=O)O
inactive: [1] -2.4% | [2] -6.55% | [3] -23.1% | [4] -32.4% | [5] 5.2% | [6] -19.6%

Cc1ccc2nc(-c3ccc(NC(=O)c4ccc(N)cc4)c(S(=O)(=O)O)c3)sc2c1
inactive: [1] 1.9% | [2] 4.7% | [3] -25.9% | [4] -22% | [5] -16.4% | [6] -8.85%

O=C1NCCCC1C(=O)Nc1cccc2c1NCCC2 (stereo not drawn)
inactive: [1] -10.2% | [2] -40.4% | [3] 0.95% | [4] -1.45% | [5] 39.6% | [6] -32.4%

O=c1[nH]c2cc(Cl)c([N+](=O)[O-])cc2o1
inactive: [1] 12.1% | [2] -0.5% | [3] -0.5% | [4] -18.1% | [5] -14.9% | [6] 16.7%

Cc1cc[n+](CCC(N)=O)cc1
inactive: [1] -10.8% | [2] -30.8% | [3] -3% | [4] 1.85% | [5] -16.9% | [6] -19.9%

CCOC(=O)C(=CNC(=S)Nc1c(CC)cccc1CC)C(=O)OCC
inactive: [1] -26.2% | [2] -38.4% | [3] -2.9% | [4] 4.65% | [5] -5.15% | [6] -59.9%

CC1(C)CSCC(C)(C)C(=N/N)/C1=N\N
inactive: [1] 6.95% | [2] 22.7% | [3] -8.35% | [4] 4.35% | [5] -33% | [6] -41.3%

O=C(O)c1cccc2c(=O)c3ccccc3oc12
inactive: [1] -13.9% | [2] -39.8% | [3] -16.9% | [4] 8.25% | [5] -32.4% | [6] 0.85%

O=C(Cc1nc2ccccc2o1)C(=O)Nc1cccc(Cl)c1
inactive: [1] -4.25% | [2] 0.9% | [3] -1.95% | [4] -42.2% | [5] 3.65% | [6] 19.1%

CCN(CC)CCOC(=O)Cc1cccc2c(=O)cc(-c3ccccc3)oc12
inactive: [1] -1.65% | [2] -11.7% | [3] -3.65% | [4] -3.9% | [5] 14.8% | [6] -53%

N#CCSc1ncnc2nc[nH]c12
inactive: [1] 4.25% | [2] 1.65% | [3] -5.95% | [4] 5.6% | [5] 4.8% | [6] 0.15%

N=C(N)CCNC(=O)C1CCC(N)=N1 (stereo not drawn)
inactive: [1] -4.85% | [2] -17.8% | [3] -13.9% | [4] 56.4% | [5] -28.1% | [6] -13.6%

Nc1nc(CCCCc2ccc(NC(=O)CBr)cc2)c(CCCCc2ccccc2)c(=O)[nH]1
inactive: [1] 27.6% | [2] 11.3% | [3] 34.7% | [4] 24.8% | [5] -3.1% | [6] 11.4%

O=C(NCc1ccccc1)c1n[nH][nH]c1=O
inactive: [1] 3.05% | [2] 5.8% | [3] 12.2% | [4] -8.15% | [5] -3.3% | [6] 20.6%

O=CC[C@]12CC(=O)OC(C=CC13OCCO3)C2
inactive: [1] 6.55% | [2] -9.4% | [3] -16.7% | [4] 17.6% | [5] 13.4% | [6] 9.05%

CC1CN(CCO)CCN1Cc1ccccc1 (stereo not drawn)
inactive: [1] -12.6% | [2] -12.3% | [3] -16.6% | [4] -5.1% | [5] -12.6% | [6] -5.8%

Cc1ccccc1C(c1ccccc1Cl)[N+](C)(C)C (stereo not drawn)
inactive: [1] 35% | [2] 14.7% | [3] 27.1% | [4] 19.2% | [5] -3.95% | [6] 43.1%

O=C(NCCCl)NC1CCCCCC1
inactive: [1] -10.8% | [2] -3.6% | [3] -16% | [4] -9.35% | [5] -3.05% | [6] 2.05%

COc1ccccc1CN1CCCN(Cc2ccccc2OC)C1c1cccc(F)c1
inactive: [1] 0.75% | [2] 9.9% | [3] 0.65% | [4] 16.4% | [5] 6.65% | [6] 17.8%

CCCCCCCc1nc(CCCCCCC)nc(CCCCCCC)n1
inactive: [1] 1.05% | [2] 12.9% | [3] 6% | [4] -15.1% | [5] 19.8% | [6] 12.6%

C(#Cc1ccccc1)COc1ccccc1
inactive: [1] 9.9% | [2] 11.9% | [3] -15.1% | [4] 1.5% | [5] 17.1% | [6] -5.25%

CCC12CCCNC1c1c(n(C)c3ccccc13)C(C(=O)OC)C2 (stereo not drawn)
inactive: [1] 36.9% | [2] -2.9% | [3] 25% | [4] 25.6% | [5] -9.05% | [6] -20.7%

CCCCCCC(CCN(C)C)(C(C)=O)c1ccccc1 (stereo not drawn)
inactive: [1] -3.3% | [2] 3.7% | [3] 1.05% | [4] -3.5% | [5] 6.85% | [6] 11.1%

O=C1C(c2ccccc2)=C(c2ccccc2)C1(Cl)Cl
active: [6] 88.4%
inactive: [1] -5.95% | [2] -6.1% | [3] 44.3% | [4] 37.6% | [5] 17.9%

O=C(Cc1cccnc1)c1cccnc1
inactive: [1] -52.3% | [2] -18.9% | [3] -8.15% | [4] -11.9% | [5] -15% | [6] -7.55%

O=C(O)c1cccc(S(=O)(=O)c2ccc([N+](=O)[O-])cc2)c1
inactive: [1] -0.25% | [2] 0.55% | [3] 4.9% | [4] -6.15% | [5] -5.7% | [6] 14.2%

COc1ccc2c(c1)c(CC(=O)O)c(C)n2Cc1ccccc1
inactive: [1] -13.7% | [2] -16% | [3] -13.7% | [4] -14.8% | [5] 17.4% | [6] -7.65%

Cc1cc2c(C)nn(Cc3ccccc3)c2c(C(N)=O)c1C
inactive: [1] 9.85% | [2] -6.65% | [3] -10% | [4] 35.6% | [5] -3.1% | [6] 51.4%

CN(C)c1ccc(NC(=O)C(c2ccccc2)c2ccccc2)cc1
inactive: [1] 6.8% | [2] -14.6% | [3] 0.4% | [4] -23.8% | [5] 4.35% | [6] -12.9%

OCCC1CCCCN1 (stereo not drawn)
inactive: [1] 9.25% | [2] -8.4% | [3] -20.4% | [4] -18.4% | [5] -0.75% | [6] 54.5%

C1=C(N2CCCC2)C(=[N+]2CCCC2)C(N2CCCC2)=C1
inactive: [1] 3.65% | [2] -2.45% | [3] 5.55% | [4] -7.25% | [5] 1.5% | [6] 9.15%

O=C(O)Cc1cc2c(cc1I)OCO2
inactive: [1] -1.2% | [2] 22.9% | [3] 2.15% | [4] -18.9% | [5] -11.2% | [6] -0.55%

COc1ccccc1/C=C\C#N
inactive: [1] -9.2% | [2] -6.1% | [3] -6.45% | [4] -28% | [5] -29.2% | [6] -13.4%

[N-]=[N+]=Nc1c(C=O)c(=O)n2c3c(cccc13)CCC2
inactive: [1] 17.2% | [2] 32% | [3] 29.2% | [4] 31.2% | [5] 27.7% | [6] 61%

C=C(C)C(=O)Oc1ccccc1/C=C/C(=O)CCCCCC
inactive: [1] -8.45% | [2] -14.1% | [3] -20.4% | [4] -9.1% | [5] -11% | [6] 4.4%

O=c1c2cc(O)c(O)cc2oc2cc(O)c(C3OC(CO)C(O)C(O)C3O)c(O)c12 (stereo not drawn)
inactive: [1] 14.2% | [2] 1.1% | [3] -27.7% | [4] 6.45% | [5] -41.4% | [6] -77.1%

CC(=O)c1cccc(NC(=O)Oc2ccc(-c3ccccc3)cc2Cl)c1
active: [1] 99.2% | [2] 99.6% | [3] 99.5% | [4] 98.8% | [5] 99.5% | [6] 99.3%

C=CCCCCCCCCCCCCCCCC
inactive: [1] -24% | [2] -49% | [3] -23.1% | [4] -13.2% | [5] -27.6% | [6] -9.2%

CC/C(=N/NC(N)=O)c1ccc(C)cc1
inactive: [1] -11.9% | [2] -11.8% | [3] -10.2% | [4] -21.1% | [5] 2.75% | [6] -8.9%

Cc1c2c(c(O)c3sccc13)C(C)(C)OC2=O
inactive: [1] -3.75% | [2] -1.8% | [3] -9.6% | [4] -59% | [5] -26.4% | [6] -3.1%
